# Measured values: publication PMC12820563, “FoxP3 forms a head-to-head dimer in vivo and stabilizes its multimerization on adjacent microsatellites”
# In all, about 16,000 sequences were measured (“rpm ratio (pull-down/input)”: median about 0.5, highest 2% from about 5.5 on). This excerpt belongs to a sample that is enriched for the highest values.
# Target: T1, MBP-FoxP3dN (Mus musculus, UniProt Q99JB6 188-423)
# T1 sequence: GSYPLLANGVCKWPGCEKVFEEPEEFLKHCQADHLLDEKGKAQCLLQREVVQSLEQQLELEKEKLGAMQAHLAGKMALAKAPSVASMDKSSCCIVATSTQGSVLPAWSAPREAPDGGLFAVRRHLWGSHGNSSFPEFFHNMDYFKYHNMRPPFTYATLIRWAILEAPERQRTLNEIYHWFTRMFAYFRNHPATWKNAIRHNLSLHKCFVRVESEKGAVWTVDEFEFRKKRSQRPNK
# Assay: PD-seq (MBP pull-down with sequencing); 20 mM Tris-HCl pH 7.5, 100 mM NaCl, 1.5 mM MgCl2, 0.4 uM protein, 0.1 uM dsDNA library, 30 min, room temperature, amylose pull-down; high values mean tight binding
# Settings: protein: recombinant; tags: His6-MBP; chain copies: 2; dsDNA, one strand shown
# Summary of the method: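 Protein and DNA were mixed at 0.4 µM and 0.1 µM and held for 30 min at room temperature in Tris pH 7.5 buffer with NaCl and MgCl2; the protein was a His6-MBP-tagged, N-terminally truncated mouse FoxP3 or FoxP1 fragment from E. coli, and the DNA a Klenow-filled double-stranded degenerate library. Amylose resin captured the complexes, which were washed three times. Binding is read as reads-per-million enrichment of pull-down versus input after Illumina sequencing, with replicates pooled.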
row,Sequence,binding signal
1,GATGATTGTTCTCCCAGCTGATGAATTACCTGCTTCGAGTAAACAAATTTTCCTAATCTTTCTGTTCAAGCGCCATCTAC,0.326 RPM ratio (pull-down/input)
2,GATGATTGTTCTCCCAGCTGATGAATTTAAGGTGTCGAGTAAACAAATTTTCCTAATCTTTCTGTTCAAGCGCCATCTAC,0.772 RPM ratio (pull-down/input)
3,GATGATTGTTCTCCCAGCTGATGAATTTGCCTCTTCGAGTAAACAAATTTTCCTAATCTTTCTGTTCAAGCGCCATCTAC,2.52 RPM ratio (pull-down/input)
4,GATGATTGTTCTCCCAGCTGATGAATTAAAGCTGTCGAGTAAACAAATTTTCCTAATCTTTCTGTTCAAGCGCCATCTAC,0.47 RPM ratio (pull-down/input)
5,GATGATTGTTCTCCCAGCTGATGAATTTTGTTAGTCGAGTAAACAAATTTTCCTAATCTTTCTGTTCAAGCGCCATCTAC,6.69 RPM ratio (pull-down/input)
6,GATGATTGTTCTCCCAGCTGATGAATTGGGGACGTCGAGTAAACAAATTTTCCTAATCTTTCTGTTCAAGCGCCATCTAC,0.307 RPM ratio (pull-down/input)
7,GATGATTGTTCTCCCAGCTGATGAATTCTTTGTATCGAGTAAACAAATTTTCCTAATCTTTCTGTTCAAGCGCCATCTAC,0.57 RPM ratio (pull-down/input)
8,GATGATTGTTCTCCCAGCTGATGAATTTTTGCACTCGAGTAAACAAATTTTCCTAATCTTTCTGTTCAAGCGCCATCTAC,0.699 RPM ratio (pull-down/input)
9,GATGATTGTTCTCCCAGCTGATGAATTGCGCGCATCGAGTAAACAAATTTTCCTAATCTTTCTGTTCAAGCGCCATCTAC,2.39 RPM ratio (pull-down/input)
10,GATGATTGTTCTCCCAGCTGATGAATTTGGTTAATCGAGTAAACAAATTTTCCTAATCTTTCTGTTCAAGCGCCATCTAC,0.489 RPM ratio (pull-down/input)
11,GATGATTGTTCTCCCAGCTGATGAATTTCATAGTTCGAGTAAACAAATTTTCCTAATCTTTCTGTTCAAGCGCCATCTAC,0.583 RPM ratio (pull-down/input)
12,GATGATTGTTCTCCCAGCTGATGAATTATTTTTGTCGAGTAAACAAATTTTCCTAATCTTTCTGTTCAAGCGCCATCTAC,0.947 RPM ratio (pull-down/input)
13,GATGATTGTTCTCCCAGCTGATGAATTAGGATGGTCGAGTAAACAAATTTTCCTAATCTTTCTGTTCAAGCGCCATCTAC,0.492 RPM ratio (pull-down/input)
14,GATGATTGTTCTCCCAGCTGATGAATTTGCCCACTCGAGTAAACAAATTTTCCTAATCTTTCTGTTCAAGCGCCATCTAC,0.555 RPM ratio (pull-down/input)
15,GATGATTGTTCTCCCAGCTGATGAATTATACCCATCGAGTAAACAAATTTTCCTAATCTTTCTGTTCAAGCGCCATCTAC,0.433 RPM ratio (pull-down/input)
16,GATGATTGTTCTCCCAGCTGATGAATTGTTTTAGTCGAGTAAACAAATTTTCCTAATCTTTCTGTTCAAGCGCCATCTAC,1.21 RPM ratio (pull-down/input)
17,GATGATTGTTCTCCCAGCTGATGAATTAACGCATTCGAGTAAACAAATTTTCCTAATCTTTCTGTTCAAGCGCCATCTAC,6.02 RPM ratio (pull-down/input)
18,GATGATTGTTCTCCCAGCTGATGAATTATGATTATCGAGTAAACAAATTTTCCTAATCTTTCTGTTCAAGCGCCATCTAC,3.53 RPM ratio (pull-down/input)
19,GATGATTGTTCTCCCAGCTGATGAATTAGTCGGATCGAGTAAACAAATTTTCCTAATCTTTCTGTTCAAGCGCCATCTAC,0.297 RPM ratio (pull-down/input)
20,GATGATTGTTCTCCCAGCTGATGAATTAGAGCCCTCGAGTAAACAAATTTTCCTAATCTTTCTGTTCAAGCGCCATCTAC,0.358 RPM ratio (pull-down/input)
21,GATGATTGTTCTCCCAGCTGATGAATTTCTGTTTTCGAGTAAACAAATTTTCCTAATCTTTCTGTTCAAGCGCCATCTAC,1.13 RPM ratio (pull-down/input)

row,Sequence,binding signal
1,GATGATTGTTCTCCCAGCTGATGAATTTGATGTGTCGAGTAAACAAATTTTCCTAATCTTTCTGTTCAAGCGCCATCTAC,6.14 RPM ratio (pull-down/input)
2,GATGATTGTTCTCCCAGCTGATGAATTTTTTACCTCGAGTAAACAAATTTTCCTAATCTTTCTGTTCAAGCGCCATCTAC,0.228 RPM ratio (pull-down/input)
3,GATGATTGTTCTCCCAGCTGATGAATTATCCCGGTCGAGTAAACAAATTTTCCTAATCTTTCTGTTCAAGCGCCATCTAC,0.208 RPM ratio (pull-down/input)
4,GATGATTGTTCTCCCAGCTGATGAATTATAAGATTCGAGTAAACAAATTTTCCTAATCTTTCTGTTCAAGCGCCATCTAC,0.351 RPM ratio (pull-down/input)
5,GATGATTGTTCTCCCAGCTGATGAATTTGTTCTTTCGAGTAAACAAATTTTCCTAATCTTTCTGTTCAAGCGCCATCTAC,2.28 RPM ratio (pull-down/input)
6,GATGATTGTTCTCCCAGCTGATGAATTCCCTGTGTCGAGTAAACAAATTTTCCTAATCTTTCTGTTCAAGCGCCATCTAC,0.347 RPM ratio (pull-down/input)
7,GATGATTGTTCTCCCAGCTGATGAATTGCATCCATCGAGTAAACAAATTTTCCTAATCTTTCTGTTCAAGCGCCATCTAC,5.42 RPM ratio (pull-down/input)
8,GATGATTGTTCTCCCAGCTGATGAATTCTAGGTATCGAGTAAACAAATTTTCCTAATCTTTCTGTTCAAGCGCCATCTAC,0.464 RPM ratio (pull-down/input)
9,GATGATTGTTCTCCCAGCTGATGAATTTAGTTGTTCGAGTAAACAAATTTTCCTAATCTTTCTGTTCAAGCGCCATCTAC,5.93 RPM ratio (pull-down/input)
10,GATGATTGTTCTCCCAGCTGATGAATTCAATTGATCGAGTAAACAAATTTTCCTAATCTTTCTGTTCAAGCGCCATCTAC,1.07 RPM ratio (pull-down/input)
11,GATGATTGTTCTCCCAGCTGATGAATTTCGAACCTCGAGTAAACAAATTTTCCTAATCTTTCTGTTCAAGCGCCATCTAC,0.301 RPM ratio (pull-down/input)
12,GATGATTGTTCTCCCAGCTGATGAATTGTAACCGTCGAGTAAACAAATTTTCCTAATCTTTCTGTTCAAGCGCCATCTAC,0.518 RPM ratio (pull-down/input)
13,GATGATTGTTCTCCCAGCTGATGAATTATGAATTTCGAGTAAACAAATTTTCCTAATCTTTCTGTTCAAGCGCCATCTAC,1.57 RPM ratio (pull-down/input)
14,GATGATTGTTCTCCCAGCTGATGAATTGCGCATGTCGAGTAAACAAATTTTCCTAATCTTTCTGTTCAAGCGCCATCTAC,6.5 RPM ratio (pull-down/input)
15,GATGATTGTTCTCCCAGCTGATGAATTTTTTATGTCGAGTAAACAAATTTTCCTAATCTTTCTGTTCAAGCGCCATCTAC,0.31 RPM ratio (pull-down/input)
16,GATGATTGTTCTCCCAGCTGATGAATTATGTTTTTCGAGTAAACAAATTTTCCTAATCTTTCTGTTCAAGCGCCATCTAC,6.33 RPM ratio (pull-down/input)
17,GATGATTGTTCTCCCAGCTGATGAATTTGTGTTTTCGAGTAAACAAATTTTCCTAATCTTTCTGTTCAAGCGCCATCTAC,5.24 RPM ratio (pull-down/input)
18,GATGATTGTTCTCCCAGCTGATGAATTTGATTGTTCGAGTAAACAAATTTTCCTAATCTTTCTGTTCAAGCGCCATCTAC,6.32 RPM ratio (pull-down/input)
19,GATGATTGTTCTCCCAGCTGATGAATTTGCCTCCTCGAGTAAACAAATTTTCCTAATCTTTCTGTTCAAGCGCCATCTAC,2.37 RPM ratio (pull-down/input)
20,GATGATTGTTCTCCCAGCTGATGAATTTTGCTTATCGAGTAAACAAATTTTCCTAATCTTTCTGTTCAAGCGCCATCTAC,6.46 RPM ratio (pull-down/input)
21,GATGATTGTTCTCCCAGCTGATGAATTAGTTTTCTCGAGTAAACAAATTTTCCTAATCTTTCTGTTCAAGCGCCATCTAC,4.62 RPM ratio (pull-down/input)

row,Sequence,binding signal
1,GATGATTGTTCTCCCAGCTGATGAATTATGCCTCTCGAGTAAACAAATTTTCCTAATCTTTCTGTTCAAGCGCCATCTAC,6.22 RPM ratio (pull-down/input)
2,GATGATTGTTCTCCCAGCTGATGAATTTGTTGACTCGAGTAAACAAATTTTCCTAATCTTTCTGTTCAAGCGCCATCTAC,7.34 RPM ratio (pull-down/input)
3,GATGATTGTTCTCCCAGCTGATGAATTGAGTGCCTCGAGTAAACAAATTTTCCTAATCTTTCTGTTCAAGCGCCATCTAC,0.963 RPM ratio (pull-down/input)
4,GATGATTGTTCTCCCAGCTGATGAATTAGTTGTTTCGAGTAAACAAATTTTCCTAATCTTTCTGTTCAAGCGCCATCTAC,6.61 RPM ratio (pull-down/input)
5,GATGATTGTTCTCCCAGCTGATGAATTTGCCATGTCGAGTAAACAAATTTTCCTAATCTTTCTGTTCAAGCGCCATCTAC,1.45 RPM ratio (pull-down/input)
6,GATGATTGTTCTCCCAGCTGATGAATTAAGCCTCTCGAGTAAACAAATTTTCCTAATCTTTCTGTTCAAGCGCCATCTAC,5.69 RPM ratio (pull-down/input)
7,GATGATTGTTCTCCCAGCTGATGAATTTATTATATCGAGTAAACAAATTTTCCTAATCTTTCTGTTCAAGCGCCATCTAC,2.18 RPM ratio (pull-down/input)
8,GATGATTGTTCTCCCAGCTGATGAATTTTTATTATCGAGTAAACAAATTTTCCTAATCTTTCTGTTCAAGCGCCATCTAC,0.779 RPM ratio (pull-down/input)
9,GATGATTGTTCTCCCAGCTGATGAATTCGCATTATCGAGTAAACAAATTTTCCTAATCTTTCTGTTCAAGCGCCATCTAC,3.53 RPM ratio (pull-down/input)
10,GATGATTGTTCTCCCAGCTGATGAATTTGACGAGTCGAGTAAACAAATTTTCCTAATCTTTCTGTTCAAGCGCCATCTAC,0.235 RPM ratio (pull-down/input)
11,GATGATTGTTCTCCCAGCTGATGAATTGAGCAGCTCGAGTAAACAAATTTTCCTAATCTTTCTGTTCAAGCGCCATCTAC,1.12 RPM ratio (pull-down/input)
12,GATGATTGTTCTCCCAGCTGATGAATTCTCAGCTTCGAGTAAACAAATTTTCCTAATCTTTCTGTTCAAGCGCCATCTAC,0.293 RPM ratio (pull-down/input)
13,GATGATTGTTCTCCCAGCTGATGAATTTATTGTATCGAGTAAACAAATTTTCCTAATCTTTCTGTTCAAGCGCCATCTAC,5.25 RPM ratio (pull-down/input)
14,GATGATTGTTCTCCCAGCTGATGAATTCTGTTTTTCGAGTAAACAAATTTTCCTAATCTTTCTGTTCAAGCGCCATCTAC,5.51 RPM ratio (pull-down/input)
15,GATGATTGTTCTCCCAGCTGATGAATTTTATTGATCGAGTAAACAAATTTTCCTAATCTTTCTGTTCAAGCGCCATCTAC,5.5 RPM ratio (pull-down/input)
16,GATGATTGTTCTCCCAGCTGATGAATTTGCTTCTTCGAGTAAACAAATTTTCCTAATCTTTCTGTTCAAGCGCCATCTAC,2.97 RPM ratio (pull-down/input)
17,GATGATTGTTCTCCCAGCTGATGAATTAGGATGTTCGAGTAAACAAATTTTCCTAATCTTTCTGTTCAAGCGCCATCTAC,0.82 RPM ratio (pull-down/input)
18,GATGATTGTTCTCCCAGCTGATGAATTATACTTCTCGAGTAAACAAATTTTCCTAATCTTTCTGTTCAAGCGCCATCTAC,0.492 RPM ratio (pull-down/input)
19,GATGATTGTTCTCCCAGCTGATGAATTGTTGAATTCGAGTAAACAAATTTTCCTAATCTTTCTGTTCAAGCGCCATCTAC,1 RPM ratio (pull-down/input)
20,GATGATTGTTCTCCCAGCTGATGAATTTGCTTACTCGAGTAAACAAATTTTCCTAATCTTTCTGTTCAAGCGCCATCTAC,6.78 RPM ratio (pull-down/input)
21,GATGATTGTTCTCCCAGCTGATGAATTCGCCTCCTCGAGTAAACAAATTTTCCTAATCTTTCTGTTCAAGCGCCATCTAC,2.15 RPM ratio (pull-down/input)
